Screens (PubChem)
HT1080-NT tox: kills 2HG-producing HT-1080-NT fibrosarcoma cells; HT-1080-NT fibrosarcoma viability, CellTiter-Glo ATP luminescence, 48 h; Potency, µM (top dose mostly 46.1 µM), for the others: top-dose activity, negative = less viability, actives largely listed as cytotoxic; actives 1.6% (n = 360,000); AID 686970;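 further: NT is the 2HG producing partner of a matched IDH1 knockdown line; potency means the concentration at half of the fitted maximal effect; 0% = DMSO-treated cells and -100% = media-only wells without cells; nearly all actives have a fitted effect of over 55% in size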
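Viability of the 2HG-overproducing fibrosarcoma line after 48 hours of compound exposure at 37 degrees C was determined by luminescence with CellTiter-Glo, and concentration-effect curves were then fitted and categorized.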
HT1080 IDH1KD tx: toxicity to HT-1080 IDH1 knockdown cells (counter line); actives 2% (n = 360,000); Potency, µM (top dose mostly 46.1 µM), for the others: at the highest dose activity, negative = toxicity, actives largely listed as cytotoxic; HT-1080 IDH1 knockdown viability, ATP luminescence, 48 h;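 further: potency means the concentration at half of the fitted maximal effect; 0% = DMSO wells and -100% = cell-free medium wells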
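IDH1KD HT-1080 cells, 750/well, RPMI + 5% FBS; compound pinned after 2 h settling; 48 h, 37 °C; CellTiter-Glo luminescence; % activity normalised to DMSO and no-cell wells; curves fitted, classed by r2 and efficacy.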
KB-3-1 cytotox: kills parental KB-3-1 adenocarcinoma cells | KB-3-1 viability, CellTiter-Glo ATP luminescence, 72 h | Potency, µM (doses to about 46.1 µM), usual class: cytotoxic | AID 1347075 | actives 1.4% (n = 400,000); further: potency means the concentration at half of the fitted maximal effect; nearly all actives have a fitted effect of over 60% in size
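Using CellTiter-Glo luminescence, growth of non-resistant KB-3-1 adenocarcinoma cells is assessed 72 h after pin-tool compound addition at 37 °C. Normalized responses across the concentration series yield fitted curves.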
IL1B secr inh: inhibitors of inflammasome signaling (IL-1 beta secretion); activity change, % at 57.5 µM; AID 743279; actives 4.7% (n = 360,000); THP-1 LPS/ATP IL-1B secretion, AlphaLISA, 16 h; stronger effect = lower value; in the data active means activity change below about -50%; inconclusive means mostly about -30% to -49%
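THP-1 cells pretreated 1 hr with compounds (up to 57.5 uM final), then stimulated with LPS (250 ng/mL final) plus ATP (1.25 mM final); secreted IL-1B measured by AlphaLISA after 16 hr, decreased signal indicating inhibition.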
KB-V1 cytotox: KB-V1 MDR subline cytotoxicity | KB-V1 MDR cells viability, CellTiter-Glo, 72 h | Potency, µM (highest dose often 46.1 µM), most hits filed as cytotoxic | actives 3.4% (n = 400,000) | AID 1347076; further: potency means the concentration at half of the fitted maximal effect; nearly all actives have a fitted effect of over 60% in size
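Cells of the MDR subline KB-V1 are plated, dosed with compound at multiple concentrations, and incubated 72 h at 37 degrees C; CellTiter-Glo is then added and luminescence read after 10 min.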
An asterisk follows results filed as active; i = inactive; ? = inconclusive; / = not tested or not shown. A selection: hits, their analogues and other compounds. The true share with any hit is near 8.8%. Unless noted, the call rests on the fitted dose curve; in most records, active means well fitted curve in the direction sought with a large enough effect; inconclusive means small, poorly fitted or top-dose-only effect, or another doubt; inactive means no such curve, though single readings can be large; an effect the other way counts as inactive or inconclusive. Unless noted, on the % scale 0 is the no-effect control and ±100 the full control effect.

SMILES	HT1080-NT tox	HT1080 IDH1KD tx	KB-3-1 cytotox	IL1B secr inh	KB-V1 cytotox
Nc1ccc(C(=O)OCC(=O)N2CCc3ccccc3C2)cc1[N+](=O)[O-]	1.4%	0.1%	i	-3.9	i
O=C(Cc1ccccc1)N(Cc1cccnc1)c1nc2c(Cl)cccc2s1	/	/	i	/	i
COc1ccc(-c2ccc([C@H]3[C@@H]4C=CCC[C@@]4(C)C(=O)N3Cc3ccccc3)c(F)c2)cc1	?	?	?	-21.6	7.31µM*
CCOC(=O)N1CCN(Cc2nc3cc(NC(=O)C(C)C)ccc3n2C(C)C)CC1	/	/	0.651µM*	/	i
O=C(Nc1ccc(OC(F)(F)F)cc1)c1cc2ccccn2n1	/	/	10.3µM*	/	?
COc1ccc(S(=O)(=O)N(C)C[C@H]2Oc3c(NC(=O)c4ccncc4)cccc3C(=O)N([C@H](C)CO)C[C@@H]2C)cc1	1.0%	7.4%	i	-8.9	i
OCCN=C1CCCc2c1[nH]c1ccc(Cl)cc21	0.9%	-8.5%	2.06µM*	13.8	0.731µM*
O=c1cc(C(Cl)(Cl)Cl)oc2c1ccc1ccccc12	16.4µM*	11.6µM*	?	-72.7*	i
CCOc1cccc(-c2c(C(=O)N/N=C/c3ccc(C)o3)nnn2-c2nonc2N)c1	2.2%	22.3%	i	0.0	i
Cc1ccc(C2CC2C(=O)NNC(=S)Nc2cccc(Cl)c2)cc1 (stereo not drawn)	0.0%	0.1%	i	26.6	i
COc1ccc2c(c1)[nH]c1c(N3CCSCC3)ncnc12	?	14.6µM*	i	/	?
COc1cc(NC(=S)NCCc2c[nH]c3ccccc23)c(OC)cc1Cl	?	?	i	-66.1*	?
O=C(NCCc1ccc(O)c(Br)c1)c1ccc(Br)o1	-0.9%	-2.1%	i	-0.3	i
COc1ccccc1NC(=S)NCCc1c[nH]c2ccccc12	-22.2%	-15.7%	i	0.0	i
CC(=O)c1ccc(Sc2nnnn2-c2ccccc2)c([N+](=O)[O-])c1	-17.5%	?	?	-99.7*	?
CCc1ccc(C2c3c(n[nH]c3C)C(=O)N2c2ccc(C)cc2)cc1 (stereo not drawn)	/	/	i	/	?
COC(=O)c1ccc(NS(=O)(=O)c2ccc(-c3cc(C)no3)s2)cc1	-4.6%	-20.1%	i	20.7	?
Cc1ccc(/C=C/C(=O)NCC2COc3ccccc3O2)o1 (stereo not drawn)	-1.3%	-3.7%	i	-52.6*	i
O=C1c2ccccc2C(=O)c2c1ccc(C(=O)N1CCCCC1)c2NCCO	5.0%	17.1%	i	-7.3	?
CCOc1ccc(S(=O)(=O)N(C)CC(=O)NCc2ccco2)cc1	-0.3%	0.3%	i	-5.3	i
C#CCOCCOCCOCCNc1nc(N2CCN(C(=O)CCCCCCCCCCNC(=O)[C@H](CCCCN)n3cc(CCCC(=O)O)nn3)CC2)nc(N2CCN(C(=O)CCCCCCCCCCNC(=O)[C@H](CCCN=C(N)N)n3cc(C[C@@H](C)CC)nn3)CC2)n1	-25.1%	-23.7%	?	-73.3*	?
Cc1ccc(NC(=O)CSc2nnc3c(n2)[nH]c2ccccc23)cc1	2.3%	2.6%	i	20.2	i
CCOC(=O)c1ccc(NC(=O)c2c(N3CCCC3=O)c3cc(OC)ccc3n2C)cc1	/	/	i	/	i
O=C(CN(c1ccccc1Cl)S(=O)(=O)c1ccccc1)NCc1ccccc1	-3.2%	2.6%	i	-10.5	?
COc1cc(C2CC(=O)Nc3ccccc3S2)cc(OC)c1OC (stereo not drawn)	2.2%	3.0%	i	12.0	10.3µM*
SMILES	HT1080-NT tox	HT1080 IDH1KD tx	KB-3-1 cytotox	IL1B secr inh	KB-V1 cytotox
O=C(C(=O)N1CCN(c2ccc(F)cc2)CC1)c1cn(CC(=O)N2CCOCC2)c2ccccc12	-0.3%	3.3%	i	-19.1	i
CCC1CCC(NC(=O)Nc2cccc(OC)c2)CC1 (stereo not drawn)	0.6%	-9.5%	i	-14.2	i
CC(=O)c1ccc(NC(=O)c2ccc(COc3ccccc3[N+](=O)[O-])o2)cc1	-8.1%	2.4%	?	-2.0	10.3µM*
CC(=O)c1ccc(N2C(=O)CC(N3CCN(S(=O)(=O)c4cc(C)ccc4C)CC3)C2=O)cc1 (stereo not drawn)	9.8%	12.0%	?	15.6	i
CCCN(CC(=O)Nc1ccccc1C)C(=O)c1ccc(N2CCCC2=O)cc1	4.0%	1.8%	i	-10.6	i
Cc1cccc2nc(-c3cccnc3)c(NCCC(C)C)n12	?	?	i	-82.3*	?
COc1ccccc1/C=C/C(=O)c1cc(Br)ccc1OC(=O)c1ccco1	18.4µM*	20.6µM*	?	-97.7*	?
CCOc1ccc(C(C)(C)C)cc1S(=O)(=O)Nc1ccncc1	4.0%	0.5%	i	0.0	i
Cc1c(C(=O)N2CCN(Cc3ccc4c(c3)OCO4)CC2)sc2ncnc(N3CCN(c4ccccc4F)CC3)c12	?	18.4µM*	?	?	i
CCN(CC)c1ccc(/C=N/NC(=S)NCc2ccco2)cc1	?	?	18.4µM*	-18.4	?
CN(C)CCNC(=O)c1ccc(Cl)s1	2.8%	5.3%	i	2.1	i
Cc1ccc(NC(=S)C2=C(O)c3ccccc3N(C)S2(=O)=O)cc1	0.6%	1.6%	i	44.2	i
CCOC(=O)c1c(NC(=O)c2cccs2)sc(CC)c1-c1cccs1	-7.7%	?	i	-11.0	18.4µM*
CCCOc1ccccc1/C=C1/C(=O)ON=C1C	6.3%	2.7%	i	-52.0*	?
COc1cccc(-c2ccc(NC(=O)C3CCCN(Cc4cccc(C)n4)C3)cc2)c1 (stereo not drawn)	?	?	i	-11.2	i
O=c1[nH]c(/C=C/c2ccccn2)nc2ccccc12	-9.7%	-4.6%	i	-81.4*	i
CC1CCN(S(=O)(=O)CCNC(=O)c2ccccc2)CC1	15.3%	15.2%	i	-2.2	13µM*
COc1ccc2sc(N(CCCN(C)C)C(=O)c3ccc(S(=O)(=O)N4CCCC4)cc3)nc2c1	-3.8%	-4.8%	i	?	i
COc1ccc2c(c1)C(=O)CC2	/	/	i	/	i
COc1cc(Cl)c(NS(=O)(=O)c2ccc(-c3cnc(C4CC4)o3)cc2)c(OC)c1	/	/	1.64µM*	/	1.03µM*
